Measurements: PubChem BioAssay (NCATS)
Results filed as inconclusive are left out. A number with no mark means an inactive call. Activity calls are given as the source filed them. Calls follow the shape of the dose curve; as a rule, active = well fitted inhibition curve with a large enough effect; inconclusive = small, poorly fitted or top-dose-only effect; inactive = flat fitted curve, though single readings scatter.

Target: Calcium and integrin-binding protein 1 (Homo sapiens) (UniProt Q99828)
Sequence (Q99828 whole entry, looked up): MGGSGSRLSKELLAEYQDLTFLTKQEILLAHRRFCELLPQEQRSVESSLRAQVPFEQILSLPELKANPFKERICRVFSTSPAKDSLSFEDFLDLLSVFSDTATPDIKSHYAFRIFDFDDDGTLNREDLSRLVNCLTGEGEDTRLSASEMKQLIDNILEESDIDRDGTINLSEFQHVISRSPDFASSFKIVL
Test: Primary qHTS for Identification of Calcium Integrin Binding Protein 1 (CIB1) Competitor (AID 1508620);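 also: GST tagged CIB1 binding a fluorescein labelled alphaIIb integrin peptide tracer; top concentration of the series differs between compounds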
Settings: CIB1-GST / FITC-alphaIIb peptide fluorescence polarization; series mostly up to 114 µM; activity change, negative = inhibition: at the top concentration
Outline: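 CIB1-GST (1 uM final) and compound incubated 15 min at room temperature before adding FITC-alphaIIb peptide tracer (100 nM final). Competition for binding read by fluorescence polarization (ex 480, em 540) after another 15 min at room temperature.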
% is scaled to controls: 0 for no effect and ±100 for the full control effect.

Q: How did the “activity change, negative = inhibition” value turn out when `O=C(Nc1cc(F)cc(F)c1)Nc1nnc(-c2ccncc2)s1` was run?
A: 8.45%

Q: For `O=C1CCCC2=C1C(c1[nH]ncc1Cl)N=C(Nc1cccnc1)N2` (stereo not drawn), which “activity change, negative = inhibition” value is on record?
A: -1.39%

Q: How did the Potency turn out when `C[C@@H](NC(c1ccc(F)cc1)c1ccc2cccnc2c1O)c1ccccc1` (stereo partly drawn) was run?
A: inactive

Q: Which “activity change, negative = inhibition” value does the source give for `c1nc(NC[C@@H]2CCCO2)c2cc(-c3ccc4c(c3)OCO4)ccc2n1` here?
A: -0.41%

Q: `O=S(=O)(Nc1ccc2ccccc2c1)c1ccc(NCc2cccc(Cl)c2O)cc1` was tested. Which “activity change, negative = inhibition” value did it give?
A: -14.3%

Q: Which “activity change, negative = inhibition” value does the source give for `O=C(Nc1ccccn1)c1sc2ccccc2c1Cl` here?
A: 2.81%

Q: Which “activity change, negative = inhibition” value does the source give for `CC(C)(C)c1ccc(Nc2nc(C#N)nc(NC3CCCC3)n2)cc1` here?
A: 3.45%

Q: `O=S(=O)(Nc1cccc2ccccc12)c1ccc(NCc2ccc(Br)cc2O)cc1` was tested. Which “activity change, negative = inhibition” value did it give?
A: 2.24%

Q: How did the “activity change, negative = inhibition” value turn out when `COc1ccc2c(c1)Oc1nc(-c3ccc(C)cc3)nc(SCC(=O)Nc3cccc(C(=O)O)c3)c1C2` was run?
A: 0.615%

Q: `C#CCOc1cccc(-c2nnc3n2N=C(c2ccc(OC)c(OCC(C)=O)c2)CS3)c1` was tested. Which “activity change, negative = inhibition” value did it give?
A: 6.05%

Q: How did the “activity change, negative = inhibition” value turn out when `O=C(Nc1ccc(-n2cncn2)c(F)c1)Nc1nnc(-c2ccncc2)s1` was run?
A: 4.45%

Q: How did the “activity change, negative = inhibition” value turn out when `O=C1c2ccccc2NC(c2ccc(-c3ccc(Br)cc3)o2)N1O` (stereo not drawn) was run?
A: -16.9%

Q: With `N#Cc1no[n+]([O-])c1-c1ccccc1` as the compound, how does the “activity change, negative = inhibition” value read?
A: -2.19%

Q: Which Potency does the source give for `O=C(/C=C/c1ccc2c(c1)OCO2)Nc1cccc([S+](=O)([O-])Nc2ccccc2F)c1` here?
A: inactive

Q: Which “activity change, negative = inhibition” value does the source give for `Nc1cccc(S(=O)(=O)N2CCN(S(=O)(=O)c3c(F)cccc3F)CC2)c1` here?
A: 1.36%

Q: Which “activity change, negative = inhibition” value does the source give for `COc1ccc2nc(-c3cccc(F)c3)sc2c1` here?
A: 0.412%

Q: `CC(=O)NC(c1cc(F)c2cccnc2c1O)C1CC1` (stereo not drawn) was tested. Which “activity change, negative = inhibition” value did it give?
A: -16.1%

Q: For `CN1CCN(Nc2nn3c(=O)c4ccccc4nc3s2)CC1`, which “activity change, negative = inhibition” value is on record?
A: 7.99%
